Assay outcomes deposited in PubChem by Sanford-Burnham Center for Chemical Genomics.
PPC-1+TRAIL kill: kills PPC-1 cancer cells in the presence of TRAIL; PPC-1 cells + TRAIL, ATPLite viability luminescence; cell killing (% activity), % at 4 µM or 5 µM; 0.41% of 220,000 active;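 active = cell killing above 50% in the first pass at 4 µM, then a duplicate retest at 5 µM averaging 50% or more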;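 also: plate controls were cells with TRAIL plus DMSO for no effect and medium-only wells lacking cells for full effect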
C8 TRAIL sens: caspase-8 TRAIL sensitization | AID 624354 | inhibition (viability loss, TRAIL sensitization), % at 10 µM | NB7+C8 cells + TRAIL, ATPlite viability luminescence | 1% of 360,000 active;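 active = compounds causing at least 50% loss of cell viability in the single-dose screen, relative to plate controls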
SENP8 block-1: SENP8 (human) protease inhibition. AID 602440. inhibition, % at 20 µM. recombinant SENP8, Nedd8 substrate fluorescence. 0.64% of 360,000 active; in the data active = inhibition mostly above about 40%, no sharp cut-off; inactive = mostly below about 27%
SENP8 block-2: inhibitors of human SENP8 protease. Q96LD8. purified SENP8, Z-RLRGG-aminoluciferin cleavage, luminescence. inhibition, % at 10 µM. 1.2% of 330,000 active; in the data active = inhibition above about 50%
SENP6 block: inhibitors of human SENP6 protease; Q9GZR1; Recombinant SENP6 catalytic domain, aminoluciferin luminescence; inhibition, % at 10 µM; 1.8% of 330,000 active;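 active = inhibition above about 50% at the single tested dose, limit read from the data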;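 also: plate controls were DMSO wells with enzyme for no effect and DMSO wells lacking enzyme for full effect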
Target sequence (Q9GZR1 628-1112 limits assumed): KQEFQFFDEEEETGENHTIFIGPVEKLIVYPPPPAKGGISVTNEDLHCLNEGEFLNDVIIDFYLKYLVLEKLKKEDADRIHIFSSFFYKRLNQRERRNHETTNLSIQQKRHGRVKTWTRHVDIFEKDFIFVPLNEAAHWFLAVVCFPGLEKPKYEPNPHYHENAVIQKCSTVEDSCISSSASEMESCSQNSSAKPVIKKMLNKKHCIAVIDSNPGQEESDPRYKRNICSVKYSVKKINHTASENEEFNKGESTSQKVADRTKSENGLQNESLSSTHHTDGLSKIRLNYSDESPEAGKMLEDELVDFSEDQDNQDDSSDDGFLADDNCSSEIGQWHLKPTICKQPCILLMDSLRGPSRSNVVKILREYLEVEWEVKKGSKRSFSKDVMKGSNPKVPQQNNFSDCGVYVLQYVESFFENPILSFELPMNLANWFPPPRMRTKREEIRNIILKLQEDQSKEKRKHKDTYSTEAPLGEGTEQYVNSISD
SENP7 block: SENP7 protease inhibition | Q9BQF6 | 1.5% of 330,000 active | recombinant SENP7, Z-RLRGG-aminoluciferin luminescence, 40 min | AID 434973 | inhibition, % at 5 µM;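 active = inhibition above about 50% at the single test dose, limit read from the data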;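 also: plate controls were DMSO with enzyme for no effect and no enzyme buffer wells for full effect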
Numbers without * were called inactive; . = no result shown; ! = not confirmed by another sample. Only some compounds are listed: those with a hit (about 3% of all), similar ones and a draw of the others.

SMILES	PPC-1+TRAIL kill	C8 TRAIL sens	SENP8 block-1	SENP8 block-2	SENP6 block	SENP7 block
O=C1/C(=C/c2ccc(O)c([N+](=O)[O-])c2)SC(=S)N1Cc1ccccc1	13.8	24.2	40.9*	92.4*	94.8*	30.0
O=[N+]([O-])c1cccc(N/N=C/c2cccc(O)c2O)c1	21.9	35.6	58.2*	2.0	-22.0	-17.4
COc1ccc(-c2[nH]n(-c3ccc([N+](=O)[O-])cc3)c(=O)c2C=NCc2ccc(F)cc2)cc1	13.3	6.5	10.4	-4.6	-1.3	3.9
CCCCCCc1cc2cc(S(=O)(=O)c3ccc(F)c(Cl)c3)c(=O)oc2cc1O	7.0	52.3*	-277.3	4.9	9.8	4.7
Cc1cccc(C)c1-n1nnnc1C1(C)CCC(=O)N1CCc1ccc(O)cc1 (stereo not given)	.	1.5	8.6	.	.	.
O=C(CC(Nc1ccccc1Cl)C(=O)OCC(=O)c1cccs1)c1ccccc1 (stereo not given)	22.5	14.1	24.5	-6.9	-3.7	-8.5
CCN1CCN(Cc2ccc(NC(=O)c3cc(NC(=O)c4cnnc5ccccc45)cc(OC)c3)cc2C(F)(F)F)CC1	25.6	55.8*!	15.4	-12.9	-7.3	-9.3
CCN(CC)C(=O)[C@H]1C[C@H](CC(=O)NC(C)(C)C)C(=O)N2CCc3c([nH]c4ccc(Cl)cc34)[C@]12C	.	9.9	2.9	.	.	-1.1
CC(C)[C@H]1C(=O)Nc2ccccc2N1C(=O)N[C@@H](Cc1ccccc1)C(=O)N[C@H](Cc1ccccc1)C(=O)O	.	2.8	28.6	-2.4	-13.8	3.0
C(=N\Nc1nncc2ccccc12)/c1ccccn1	.	81.3*	28.7	23.4	43.7	20.4
O=C1C=C(NCCc2cc(Br)c(O)c(Br)c2)C(=O)c2ncccc21	.	56.9*	115.7*	.	.	.
CC(C)[C@H](NC(=O)c1ccccc1)C(=O)OCC(=O)c1c(N)n(C)c(=O)n(C)c1=O	.	-5.0	3.7	-3.6	-21.6	0.4
Cc1ccc2sc(N(CCCN(C)C)C(=O)c3ccc(S(=O)(=O)N4CCc5ccccc5C4)cc3)nc2c1C	.	75.9*	6.4	-0.5	-7.6	-11.9
Cn1nc(-c2ccc(Cl)cc2)nc2c(=O)n(C)c(=O)nc1-2	47.8	.	.	97.9*	97.9*	97.8*
CN1OC[C@@H]2CN[C@H](c3ccc(-c4cc5ccccc5o4)cc3)C[C@@H]21	.	86.4*	-24.3	.	.	.
O=C(COC(=O)c1n[nH]c2ccccc12)NC(=O)NC12CC3CC(CC(C3)C1)C2	13.9	57.5*	9.1	-3.4	-6.2	-1.2
CCCCOc1ccc(-c2nc(SCC(N)=O)n[nH]2)cc1	6.9	15.9	14.8	0.9	10.7	-2.5
CC(/C=N/NC(=O)c1ccncc1)=C\c1ccccc1	4.7	26.4	1.1	-7.5	-4.8	5.0
COc1ccccc1NC(CC(=O)c1ccccc1)C(=O)OCC(=O)c1ccc(Br)cc1 (stereo not given)	13.5	63.4*	14.1	-8.5	2.6	-3.1
Cc1cccc(N2CCN(C(=S)Nc3ccc4nc(N5CCN(C)CC5)cc(C)c4c3)CC2)c1C	.	93.4*	-261.6	.	.	.
CC(=O)Nc1ccc(-c2nc3ccc(NC(C)=O)cc3o2)cc1	.	1.8	-303.4	0.6	12.9	-4.8
O=C(/C=C/c1ccc2c(c1)OCO2)Nc1c(C(=O)O)[nH]c2ccccc12	49.6	51.6*	9.6	4.8	-11.1	2.8
CCC(CN(C)C)Oc1cc(NCc2ccccc2)c2ncn(C(C)C)c2c1 (stereo not given)	.	58.3*	12.4	82.9*	-4.9	86.7*
Cc1scc(C(=O)N/N=C/c2ccsc2)c1C	54.3*	62.1*	5.6	-13.8	0.7	-8.0
Cc1nc2ccccc2c2nc3ccccc3n12	5.4	14.6	-273.2	0.1	0.8	9.9
SMILES	PPC-1+TRAIL kill	C8 TRAIL sens	SENP8 block-1	SENP8 block-2	SENP6 block	SENP7 block
CCOC(=O)COc1cc(-n2c(=S)[nH]c3ccccc3c2=O)c(Cl)cc1Cl	4.2	-2.0	-6.0	-5.1	-9.0	-4.7
Cc1nn(-c2ccccc2)c(C)c1-c1cc(C(=O)N/N=C/c2ccc(O)cc2)[nH]n1	2.8	49.6*	-21.8	-0.2	5.7	0.6
COC(=O)c1cc(NC(=O)/C=C/c2ccc3c(c2)OCO3)cc(C(=O)OC)c1	13.8	-2.6	-278.2	8.8	8.0	2.3
CCOc1ccc(OCC)c(NC(=O)C2CCN(c3nn4c(=O)cc(C)nc4s3)CC2)c1	13.0	66.8*	-0.8	-1.4	-14.3	-0.2
Cn1c(=O)c(/C=C/c2ccccc2)nc2ccccc21	6.1	30.0	-377.7	14.4	9.4	-2.1
COc1ccccc1N1CCN(C(=O)c2cn(C)c3ccc(S(=O)(=O)N4CCOCC4)cc3c2=O)CC1	.	-7.0	8.8	-6.7	-4.3	1.9
O=C(O)CCc1nn2cc(-c3ccccc3)nc2[nH]c1=O	43.0	7.0	-416.5	-11.6	-12.8	-5.6
Cc1cc(NC(=S)Nc2cccc3ccccc23)n[nH]1	16.0	-13.9	-137.7	-11.3	-3.7	4.8
C[C@H](NC(=O)c1ncn2c1c(=O)[nH]c1ccccc12)c1ccccc1	.	21.6	-346.5	.	.	.
Cc1nn(-c2ccccc2)c(C)c1/C=N/NC(=O)c1cc(-c2ccc(Cl)s2)[nH]n1	-24.5	46.5*	-2.3	-0.1	-4.9	0.4
CCCN(C)C1CN(Cc2cn(Cc3cc(C)cc(C)c3)nn2)S(=O)(=O)C1 (stereo not given)	.	-7.7	13.8	.	.	.
CCC(CO)Oc1cc(NC(=O)c2ccc(C)cc2)c2ncn(C(C)C)c2c1 (stereo not given)	.	-1.5	5.3	1.9	0.1	-1.9
Cc1c(-c2cccc(Cl)c2)nc2ccccc2c1C(=O)OC/C(O)=C(\C#N)c1nc2ccccc2[nH]1	11.6	16.7	-405.2	4.8	1.0	3.5
Cc1cc(C)c(NC(=O)CS(=O)CC(=O)NCCN2CCCCCC2)c(C)c1 (stereo not given)	.	9.5	12.9	7.3	-18.3	12.1
Cc1ccc(C(=O)N/C(=C\c2ccco2)C(=O)N2CCOCC2)cc1C	.	-2.5	-11.7	-13.4	-14.7	-7.9
CC1(C)Cc2c(sc(NC(=O)C(=O)N3CCCC3)c2C(N)=O)CO1	.	-3.1	-14.6	5.4	-8.3	-14.0
COc1cc(NC(=O)c2ccccn2)cc(OC)c1OC	-6.2	2.6	2.3	-7.5	-12.6	-3.3
CCCn1c(SCC(=O)NNC(=O)c2ccc(OC)cc2)nnc1C(C)C	.	-5.9	8.8	-2.7	-19.7	-8.4
O=C(O)c1ccc(S(=O)(=O)NN=Cc2c[nH]c3ccccc23)cc1	.	-22.4	27.7	.	.	.
CSc1nc2sc(-c3ccccc3)cc2c(=O)n1N	49.4	32.8	-111.0	93.6*	94.6*	97.9*
Nc1nc(N)c2cc(Sc3cccc(C(F)(F)F)c3)ccc2n1	.	72.8*	-476.3	.	.	.
